# Test results published in PubChem BioAssay (Tox21).
# Unmarked numbers belong to inactive results. Inconclusive results are not listed. Entries that show only a call come without a potency. Calls of active or inactive are those of the source. Unless noted, the call rests on the fitted dose curve; in most records, active means well fitted curve in the direction sought with a large enough effect in the repeat runs; inconclusive means weak or mixed curves; inactive means no such curve, though single readings can be large; an effect the other way counts as inactive or inconclusive.
# Tests used:
# [1] = qHTS assay to identify small molecule agonists of the hypoxia (HIF-1) signaling pathway - cell viability counter screen (AID 1224844; calls by dose curve; further: nearly all actives have a fitted effect of over 50% in size; further: potency means the concentration at half of the fitted maximal effect)
# In short: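 Same wells as the HIF-1 reporter screen; ME-180 cells carrying HRE-bla, 17 hr treatment at 37C; CellTiter-Glo luminescence read after 30 min at room temperature.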
# [2] = qHTS assay to identify small molecule agonists of H2AX (AID 1224845; active means well fitted activation curve with a large enough effect in the signal ratio in the repeat runs, not every such curve was filed as active; the % refers to the signal ratio)
# In short: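 Wild-type CHO-K1 cells plated overnight, then exposed 3 hr at 37C to compounds at 15 concentrations (0.76% DMSO). Lysed, then HTRF anti-pH2AX(S139)-cryptate/anti-H2AX-d2 detection after 24 hr at room temperature; emissions 665 and 620 nm.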
# [3] = qHTS assay to identify small molecule agonists of the hypoxia (HIF-1) signaling pathway (AID 1224846; active means well fitted activation curve with a large enough effect in the signal ratio in the repeat runs, not every such curve was filed as active; the % refers to the signal ratio)
# In short: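 In ME-180 cells bearing an HRE-bla construct, 17 h treatment with DMSO-dissolved compounds at 37C was followed by CCF4-AM loading to quantify reporter induction.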
# [4] = qHTS assay to identify small molecule agonists of H2AX - cell viability counter screen (AID 1224847; calls by dose curve; further: nearly all actives have a fitted effect of over 30% in size; further: potency means the concentration at half of the fitted maximal effect)
# In short: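 Compounds tested at 15 concentrations were incubated 3 hr at 37C with wild-type CHO-K1 cells; cellular ATP-based luminescence (CellTiter-Glo) indicated viability.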
# [5] = qHTS RealTime-Glo MT Cell Viability Assay in HepG2 cells - 24 hour (AID 1224867); further: nearly all actives have a fitted effect of over 50% in size
# In short: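 Compound treatment began 5 h after plating HepG2 cells (600/well) with NanoLuc luciferase and prosubstrate. Plates stayed at 37 C for 40 h; luminescence was captured at six time points, 0 h through 40 h.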
# [6] = qHTS RealTime-Glo MT Cell Viability Assay in HEK293 cells - 32 hour (AID 1224868); further: nearly all actives have a fitted effect of over 50% in size; further: potency means the concentration at half of the fitted maximal effect
# In short: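 Quantitative high-throughput screen of the Tox21 10K library in HEK293: cells and RealTime-Glo reagents plated together, compound added at 5 h, luminescence monitored through 40 h at 37 C.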
# [7] = A CellTox Green Cytotoxicity Assay to monitor cytotoxicity in HEK293 cells - 0 hour (AID 1224869); further: nearly all actives have a fitted effect of over 50% in size
# In short: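 Homogeneous no-lysis format: HEK293 cell suspension mixed with CellTox Green reagent, seeded, incubated 5 h at 37 C/5% CO2, then dosed by pintool with compound in DMSO.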
# [8] = qHTS RealTime-Glo MT Cell Viability Assay in HepG2 cells - 40 hour (AID 1224870); further: nearly all actives have a fitted effect of over 50% in size
# In short: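 HepG2 cells mixed with RealTime-Glo MT reagents (NanoLuc plus cell-permeant prosubstrate) were seeded at 600 cells/well, incubated 5 h at 37 C/5% CO2, then pinned with compounds in DMSO; nonlytic luminescence tracked viability during 40 h treatment.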
# [9] = qHTS assay to identify small molecule antagonists of the estrogen related receptor (ERR) signaling pathway from Tox21 library (AID 1224848)
# In short: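 First, 2,000 ERR cells per well were plated and held 6 h at 37 C/5% CO2. Next, compounds in DMSO were pinned in and left 18 h at 37 C. Finally, ONE-Glo was added and luminescence read after 30 min at room temperature.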
# [10] = qHTS assay to identify small molecule agonists of the estrogen related receptor (ERR) signaling pathway from Tox21 library (AID 1224849; calls by dose curve; further: nearly all actives have a fitted effect of over 15% in size); settings: ERR reporter cell line, ONE-Glo luciferase, 18 h; at 92.4 µM (top of the series) unless noted
# In short: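 Reporter cells (ERR, NTP source) treated with Tox21 10K compounds 18 h, 37 C. Readout: ONE-Glo luminescence, 30 min RT.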
SMILES,Potency [1],Potency [2],outcome [3],Potency [4],Potency [5],Potency [6],Potency [7],Potency [8],Potency [9],"activity change, positive = activation [10]"
CCCCCCCCCCC(=O)O,inactive,inactive,inactive,inactive,inactive,inactive,inactive,inactive,,
O=C1c2ccccc2C(=O)N1CCc1noc(-c2ccc(CN3CCCCCC3)s2)n1,inactive,inactive,inactive,92.3 µM (active),inactive,35.7 µM (active),,inactive,,
Cc1ccc(C(C)(C)O)cc1,inactive,inactive,inactive,inactive,inactive,inactive,inactive,inactive,,
C=C(C)CCCC(C)CCO (stereo not given),inactive,inactive,inactive,inactive,inactive,inactive,inactive,inactive,,
CCOC(=O)[C@H](CCc1ccccc1)N[C@@H](C)C(=O)N(CC(=O)O)C1Cc2ccccc2C1,7.56 µM (active),inactive,inactive,inactive,inactive,inactive,inactive,inactive,,
CCOc1ccccc1O[C@H](c1ccccc1)[C@H]1CNCCO1,inactive,inactive,inactive,inactive,inactive,inactive,,inactive,,
Cc1cc(C)c(N)cc1C,inactive,inactive,inactive,inactive,inactive,,inactive,inactive,,
O=C(Nc1cccc2c(=O)cc(-c3nn[nH]n3)oc12)c1ccc(OCCCCc2ccccc2)cc1,5.35 µM (active),inactive,,inactive,inactive,,inactive,inactive,,
COc1cc(N)c(Cl)cc1C(=O)NC1CCN(CCCOc2ccc(F)cc2)CC1OC (stereo not given),inactive,inactive,,,inactive,3.01 µM (active),inactive,inactive,11.9 µM (active),-39.2% [at 42.5 µM]
OC(CCN1CCCC1)(c1ccccc1)C1CCCCC1 (stereo not given),inactive,inactive,,inactive,inactive,inactive,inactive,inactive,,
CCCCN1CCCC1C(=O)Nc1c(C)cc(C)cc1C (stereo not given),inactive,inactive,,inactive,inactive,,,inactive,,
O=C1c2ccccc2C(=O)C1c1nc2ccccc2c(Br)c1O,inactive,inactive,,inactive,inactive,inactive,inactive,inactive,,
CCCCCCCCOc1ccc(C(=O)O)cc1,inactive,inactive,,inactive,inactive,inactive,inactive,inactive,,
O=C(/C=C/c1ccccc1)OCCc1ccccc1,inactive,inactive,,inactive,inactive,inactive,inactive,inactive,,
C=C1c2cccc(O)c2C(O)=C2C(=O)[C@]3(O)C(O)=C(C(N)=O)C(=O)[C@@H](N(C)C)[C@@H]3[C@@H](O)[C@H]12,inactive,inactive,,inactive,inactive,,inactive,inactive,,-14.2% [at 42.5 µM]
CCn1cc(C(=O)O)c(=O)c2cc(F)c(N3CCNCC3)cc21,inactive,inactive,,inactive,inactive,inactive,inactive,inactive,,

SMILES,Potency [1],Potency [2],outcome [3],Potency [4],Potency [5],Potency [6],Potency [7],Potency [8],Potency [9],"activity change, positive = activation [10]"
CC(=O)[C@H]1[C@H](C#N)C[C@H]2[C@@H]3CC=C4C[C@@H](O)CC[C@]4(C)[C@H]3CC[C@@]21C,inactive,inactive,,,inactive,,inactive,inactive,,-13.1% [at 42.5 µM]
C=CCc1ccccc1OCC(O)CNC(C)C (stereo not given),inactive,inactive,,inactive,inactive,inactive,,inactive,,
CCN(CC)CCNC(=O)COc1ccc(OC)cc1,inactive,inactive,,inactive,inactive,,inactive,inactive,,
CC(=O)OCC[N+](C)(C)C,inactive,inactive,,inactive,inactive,inactive,inactive,inactive,,
C/C=C(/C(=C/C)c1ccc(O)cc1)c1ccc(O)cc1,inactive,inactive,,,inactive,,,inactive,,
CCCC(=O)C(=O)O,inactive,inactive,,inactive,inactive,,inactive,inactive,,
CN(C(=O)CN(CCO)CC(=O)N(C)C(C)(C)Cc1ccccc1)C(C)(C)Cc1ccccc1,inactive,inactive,,,,19 µM (active),inactive,,,-27.5% [at 42.5 µM]
O=C(CCCN1CC=C(n2c(=O)[nH]c3ccccc32)CC1)c1ccc(F)cc1,inactive,inactive,,,inactive,,inactive,inactive,,
O=C(O)C[C@H](NC(=O)OCc1ccccc1)C(=O)O,inactive,inactive,,inactive,inactive,,inactive,inactive,,
Nc1ncnc2c1ncn2[C@H]1CC[C@@H](CO)O1,inactive,inactive,,,inactive,inactive,inactive,inactive,,
CCC(C)COC(=O)CC(C)C (stereo not given),19.5 µM (active),inactive,,inactive,inactive,,inactive,inactive,,
Nc1cccc2c1CN(C1CCC(=O)NC1=O)C2=O (stereo not given),inactive,inactive,,inactive,inactive,inactive,inactive,inactive,,
CC1=Nc2ccc3ccccc3c2C1(C)C,inactive,inactive,,,inactive,inactive,inactive,inactive,,-35.4%
CO[C@]1(NC(=O)CSC(F)F)C(=O)N2C(C(=O)O)=C(CSc3nnnn3CCO)CO[C@H]21,inactive,inactive,,inactive,inactive,inactive,inactive,inactive,,
CCCCCCCCC(CCCCCC)C(=O)O (stereo not given),43.6 µM (active),inactive,,,inactive,inactive,inactive,inactive,,-27.5%
